Inconclusive results are not listed. The source made the active and inactive calls. Calls come from the whole dose curve; as a rule, active = well fitted inhibition curve with a large enough effect; inconclusive = small, poorly fitted or top-dose-only effect; inactive = flat fitted curve, though single readings scatter. Residues, ends and D or L forms follow the SMILES beside them.
Experiment: BET inhibitor-based combinations targeting novel dependencies in MECOM-rearranged (r) AML: AML-191 cell line (AID 2202236; note: nearly all actives have a fitted effect of over 35% in size;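 for viability (% of control): plate controls were vehicle wells for no effect and wells without cells for full effect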)
Settings: AML-191 viability, CellTiter-Glo luminescence, 48 h; series mostly up to 46 µM; viability (% of control): at the top concentration
How it was run: (§1)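 AML cell lines seeded at 500 cells/well, treated with 11-point dose curves for 48 h. Viability by CellTiter-Glo luminescence, normalised to DMSO and empty wells; activity expressed as AUC and per-cell-line Z-transformed AUC.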
Potency is the fitted concentration of half-maximal effect.

| Compound | viability (% of control) | Potency |
| --- | --- | --- |
| C=Cc1c(C)c2cc3nc(cc4[nH]c(cc5nc(cc1[nH]2)C(C)=C5CCC(=O)O)c(CCC(=O)OC)c4C)[C@@]1(C)C3=CC=C(C(=O)OC)[C@H]1C(=O)OC | 101% (inactive) | – |
| CN1C(=O)c2sccc2N(C)c2nc(Nc3ccc(S(N)(=O)=O)cc3)ncc21 | – | 3.72 µM (active) |
| O=C1NCCc2[nH]c(-c3ccncc3)cc21 | – | 1.66 µM (active) |
| O=[N+]([O-])c1ccc(Nc2ccccc2-c2ccccc2)c2nonc12 | – | 20.9 µM (active) |
| Cc1ccc(C(=O)Nc2ccc(CN3CCN(C)CC3)c(C(F)(F)F)c2)cc1C#Cc1cnc2cccnn12 | – | 0.934 µM (active) |
| O=c1c(O)c(-c2ccc(O)cc2)oc2cc(O)cc(O)c12 | – | 14.8 µM (active) |
| C#CCN[C@@H]1CCc2ccccc21 | 111% (inactive) | – |
| Cc1cc(Nc2cc(NC(=O)c3c(Cl)cccc3Cl)ccn2)nc(N)n1 | – | 0.263 µM (active) |
| CC(=O)NC(CS)C(=O)O (configuration not stated) | 96.1% (inactive) | – |
| C[C@H](CCC(=O)O)[C@H]1CCC2C3C[C@H](O)[C@@H]4C[C@H](O)CC[C@]4(C)C3CC[C@@]21C (some centres not stated) | 104% (inactive) | – |
| O=S(=O)(O)CCSSCCS(=O)(=O)O | 103% (inactive) | – |
| CCOc1ccccc1N=Nc1c(C)[nH]n(-c2nc(-c3ccccc3)cs2)c1=O | 99.7% (inactive) | – |
| Cc1cc2c(cc1CC(=O)c1sccc1S(=O)(=O)Nc1onc(C)c1Cl)OCO2 | 64.9% (inactive) | – |

Experiment: BET inhibitor-based combinations targeting novel dependencies in MECOM-rearranged (r) AML: AML-194 cell line (AID 2202237; note: nearly all actives have a fitted effect of over 40% in size;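 for viability (% of control): plate controls were vehicle wells for no effect and wells without cells for full effect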)
Settings: AML-194 (MECOM-r AML) viability, CellTiter-Glo, 48 h; series mostly up to 46 µM; viability (% of control): at the top concentration
How it was run: as §1

| Compound | Potency | viability (% of control) |
| --- | --- | --- |
| CN(C)CCN1C(=O)c2cccc3cc(N)cc(c23)C1=O | 16.6 µM (active) | – |
| Fc1ccc(Cl)cc1-c1nc(Nc2ccncc2)c2nccnc2n1 | – | 117% (inactive) |
| CCCCCN=C(N)N/N=C/c1c[nH]c2ccc(OC)cc12 | 20.9 µM (active) | – |
| O=[N+]([O-])c1cn2c(n1)OC[C@@H](OCc1ccc(OC(F)(F)F)cc1)C2 | – | 107% (inactive) |
| CN1CCN2c3ncccc3Cc3ccccc3C2C1 (configuration not stated) | – | 105% (inactive) |
| C=C1c2cccc(O)c2C(O)=C2C(=O)[C@@]3(O)C(O)=C(C(N)=O)C(=O)[C@@H](N(C)C)[C@@H]3[C@@H](O)[C@H]12 | – | 95.3% (inactive) |
| CCn1c(-c2nonc2N)nc2c(C#CC(C)(C)O)ncc(OC[C@H]3CCCNC3)c21 | 20.9 µM (active) | – |
| O=C1NC(=O)/C(=C/c2ccc3nccnc3c2)S1 | – | 93.1% (inactive) |
| COC(=O)[C@H](Cc1ccccc1)NC(=O)[C@@H](N)CC(=O)O (H-Asp-Phe-OMe) | – | 111% (inactive) |
| CC1=C(CC(=O)O)c2cc(F)ccc2C1=Cc1ccc(S(C)=O)cc1 (configuration not stated) | – | 102% (inactive) |
| O=C(O)c1nc(=O)[nH]c(=O)[nH]1 | – | 105% [at 15.6 µM] (inactive) |
| O=C(O)C(O)Cc1ccc(O)c(O)c1 (configuration not stated) | – | 103% [at 92.2 µM] (inactive) |
| Cc1ccc(C(C)(O)c2nc3ccccc3s2)c(C)c1 (configuration not stated) | – | 93.1% (inactive) |
| N#Cc1ccnc(Nc2cc(C3CCN(C4COC4)CC3)cc(N3CCC(F)(F)C3)n2)c1 | 4.17 µM (active) | – |
| COC(c1ccccc1)(c1ccccc1)[C@H](Oc1nc(C)cc(C)n1)C(=O)O | – | 96.2% (inactive) |
| COc1cc(OC)c(C(=O)CCCN2CCCC2)c(OC)c1 | – | 105% (inactive) |
| COc1ccc(C=Cc2cc(OC)c(OC)c(OC)c2)cc1NC(=O)[C@H](N)CO | 0.296 µM (active) | – |
| CC[C@H](C=C[C@@H](C)[C@H]1CC[C@H]2[C@@H]3CC=C4C[C@@H](O)CC[C@]4(C)[C@@H]3CC[C@]12C)C(C)C | – | 99.4% [at 15.6 µM] (inactive) |
| C=Cc1c(C)c2cc3nc(cc4[nH]c(cc5nc(cc1[nH]2)C(C)=C5CCC(=O)O)c(CCC(=O)OC)c4C)[C@@]1(C)C3=CC=C(C(=O)OC)[C@H]1C(=O)OC | – | 101% (inactive) |
| Cc1ccc(S(=O)(=O)NC(=O)NN2CC3CCCC3C2)cc1 (configuration not stated) | – | 98.6% (inactive) |
| O=C1NCCc2[nH]c(-c3ccncc3)cc21 | 2.63 µM (active) | – |
| Cc1ccc(C(=O)Nc2ccc(CN3CCN(C)CC3)c(C(F)(F)F)c2)cc1C#Cc1cnc2cccnn12 | 1.48 µM (active) | – |
| O=c1c(O)c(-c2ccc(O)cc2)oc2cc(O)cc(O)c12 | – | 91.1% (inactive) |
| Cc1cc(Nc2cc(NC(=O)c3c(Cl)cccc3Cl)ccn2)nc(N)n1 | 0.332 µM (active) | – |
| CC(=O)NC(CS)C(=O)O (configuration not stated) | – | 101% (inactive) |
| C[C@H](CCC(=O)O)[C@H]1CCC2C3C[C@H](O)[C@@H]4C[C@H](O)CC[C@]4(C)C3CC[C@@]21C (some centres not stated) | – | 107% (inactive) |
| O=S(=O)(O)CCSSCCS(=O)(=O)O | – | 109% (inactive) |
| CCOc1ccccc1N=Nc1c(C)[nH]n(-c2nc(-c3ccccc3)cs2)c1=O | – | 104% (inactive) |
| Cc1ccc(O)c(C(CCN(C(C)C)C(C)C)c2ccccc2)c1 (configuration not stated) | – | 116% (inactive) |

— PubChem BioAssay (NCATS)
